The panel holds about 83,000 compounds, 20% with a hit somewhere; the sample as a whole holds those more often.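 Results are percent growth after 48 hours of single-concentration exposure. 100 means growth as in untreated cells, lower positive values show inhibition; negative values down to -100 show cell death.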 Values without a mark were called inactive. Active and inactive are the calls of the source. Rule for the calls: active = growth percent below 10; inactive = the rest.
Assays:
Test in all cases: NCI-60 one-dose screen, 48 h (100 = growth as untreated, 0 = no growth, -100 = all killed)
EKVX NSCLC = conditions: 10 µM
SN12C renal = conditions: 10 µM
UO-31 renal = conditions: 10 µM
TK-10 renal = conditions: 10 µM unless noted
ACHN renal = conditions: 10 µM
CAKI-1 renal = conditions: 10 µM
A498 renal = conditions: 10 µM
CCRF-CEM leukemia = conditions: 10 µM
MOLT-4 leukemia = conditions: 10 µM
SK-MEL-2 melanoma = conditions: 10 µM

| Structure (SMILES) | growth (EKVX NSCLC) | growth (SN12C renal) | growth (UO-31 renal) | growth (TK-10 renal) | growth (ACHN renal) | growth (CAKI-1 renal) [%] | growth (A498 renal) | growth (CCRF-CEM leukemia) | growth (MOLT-4 leukemia) | growth (SK-MEL-2 melanoma) [%] |
| --- | --- | --- | --- | --- | --- | --- | --- | --- | --- | --- |
| O=C(O)c1cccc([N+](=O)[O-])c1 | 114% | 103% | 89.6% | 110% | 114% | 100 | 102% | 112% | 101% | – |
| c1ncc2[nH]cnc2n1 | 126% | 97.1% | 83.5% | 103% | 95.1% | 94.8 | 79.1% | 88.7% | 80.8% | – |
| CC(C)(C)c1cc(O)c(C(C)(C)C)cc1O | – | 87.4% | 90.3% | – | 92.4% | 84.4 | 58.5% | 80.4% | 73.2% | 86.6 |
| O=c1[nH]nc(SC2CCCCC2)c(=O)[nH]1 | 99.5% | 102% | 77.9% | 95.3% | 113% | 95 | 93.7% | 106% | 89% | – |
| Cc1ccc(CCCC(=O)O)c(C)c1 | – | 97.9% | 90.9% | 95% | 98.3% | 99.7 | 101% | – | 98.7% | 91.1 |
| O=C1OC(=O)C2C1C1(Cl)C(Cl)=C(Cl)C2(Cl)C2C(=O)OC(=O)C21 (configuration not stated) | – | 105% | 84.4% | 93% | 105% | 106 | 107% | – | 105% | 88.7 |
| CCCNc1ccc(C2=NCCCN2)cc1 | – | 109% | 81.7% | – | 102% | 101 | 71.7% | 99.1% | 93.7% | 102 |
| C/C(=N\O)C1(O)CCCCC1 | – | 101% | 96.8% | – | 97.7% | 99.3 | 99.1% | 99.4% | 89.8% | 82.9 |
| CCOC(=O)C1=C(Nc2ccc(Br)cc2)C(=O)N(CC)C1 | – | 86% | 84.1% | 101% | 92.4% | 88.2 | 90.9% | – | 103% | 124 |
| Sc1ccc(Nc2c3ccccc3nc3ccccc23)cc1 | – | 95.6% | 82.4% | 104% | 97% | 92.2 | – | 97.1% | 94.1% | 40.7 |
| COc1cc(C(=O)N/N=C/c2cccc([N+](=O)[O-])c2)cc(OC)c1OC | 83.8% | 93.8% | 73.7% | 81.1% | 79.9% | 55.4 | 26.3% | 62.1% | 70.7% | – |
| Cc1ccc(C(O)C2CC2)cc1 (configuration not stated) | – | 102% | 88.5% | – | 104% | 91.9 | 87.5% | 91.7% | 100% | 104 |
| O=C(CN1CCNCC1)N1CCOCC1 | 107% | 104% | 84.6% | 110% | 110% | 101 | 116% | 100% | 81.6% | – |
| CC(=Nc1ccccc1)C1=C(O)C(Cc2cccc(F)c2)NC1=O (configuration not stated) | – | 29.7% | 35.9% | – | 26.4% | 37.2 | 0.117% (active) | 6.2% (active) | -12.4% (active) | 13.1 |
| N=c1c(C(=O)OCc2ccccc2)ncc(CCl)n1O | 101% | 88.6% | 83.5% | 106% | 94.6% | 92.2 | 103% | 94% | 97.8% | – |
| Cc1c(O)cnc2nn(-c3ccccc3)c(=N)n12 | – | 97.7% | 94.5% | 109% | 96.7% | 102 | 106% | – | 104% | 94.7 |
| O=c1c2ccccc2c(Br)c(Br)c2ccccc12 | 105% | 96.8% | -35.2% (active) | 23.6% | 53.7% | 56.5 | 113% | 30.7% | 53.6% | – |
| CC(C)=CC(=O)OC(=O)C=C(C)C | – | 100% | 94.5% | – | 105% | 108 | 124% | – | 101% | 108 |
| CC(C)(O)C#CC#CC(C)(C)O | 99.5% | 109% | 99.1% | 95.6% | 98.8% | 97.5 | 93.6% | 98.6% | 90.7% | – |
| CC(=O)c1ccc(C)c(N)c1 | 91.8% | 96% | 81.4% | 98.5% | 101% | 92.9 | 95.4% | 94.3% | 103% | – |
| O=[N+]([O-])c1cccc2nsnc12 | – | 104% | – | – | 105% | 114 | 102% | 95.9% | 101% | 106 |
| O=C(Cc1ccccc1)Cc1ccccc1 | – | 104% | 98% | – | 98.1% | 97.9 | 101% | 98.3% | 96.7% | 90.1 |
| CN(C)/N=C/c1ccccc1O | – | 97.7% | 92.3% | – | 97.6% | 96.1 | 94.5% | 100% | 95.9% | 90.3 |
| CCN(CC)c1ccc2nc3ccc(=[N+](CC)CC)cc-3oc2c1 | 8.19% (active) | 0.99% (active) | 56% | -26.1% (active) | 8.56% (active) | 34.9 | 74.4% | 11.2% | -21.4% (active) | – |
| CCOc1ccc2[nH]c(=S)sc2c1 | 96.2% | 102% | 88% | 103% | 111% | 100 | 94% | 98.3% | 86.7% | – |
| CCCCC(O)c1ccccc1 (configuration not stated) | 110% | 109% | 94.2% | 106% | 110% | 99.7 | 95.8% | 107% | 101% | – |

| Structure (SMILES) | growth (EKVX NSCLC) | growth (SN12C renal) | growth (UO-31 renal) | growth (TK-10 renal) | growth (ACHN renal) | growth (CAKI-1 renal) [%] | growth (A498 renal) | growth (CCRF-CEM leukemia) | growth (MOLT-4 leukemia) | growth (SK-MEL-2 melanoma) [%] |
| --- | --- | --- | --- | --- | --- | --- | --- | --- | --- | --- |
| O=C(N/N=C/c1ccccc1O)Nc1nn[nH]n1 | – | 100% | 90.2% | – | 92.8% | 94.8 | 94.9% | 98.8% | 109% | 110 |
| CCCC[P+](c1ccccc1)(c1ccccc1)c1ccccc1 | – | 60.1% | 86.9% | 74.8% | 84.9% | – | 75.5% | – | 59.1% | 75.7 |
| OC1OC(COC(c2ccccc2)(c2ccccc2)c2ccccc2)C(O)C(O)C1O (configuration not stated) | – | 74% | 76.7% | – | 96.9% | 96.5 | 93.7% | – | 87.6% | 91.5 |
| CC1NC(=O)NC1CCCCCC(=O)O (configuration not stated) | – | 105% | – | 100% | 101% | – | 87.8% | 2.23% (active) | 118% | 103 |
| CC1(c2ccccc2)NC(=O)NC1=O (configuration not stated) | 120% | 96.9% | 82.5% | 98.8% | 107% | 104 | 123% | 102% | 101% | – |
| Nc1ccccc1SC(CC(=O)c1ccccc1)c1c(Cl)cccc1Cl (configuration not stated) | – | 62.9% | 58.1% | – | 69.4% | 76.9 | 79.1% | – | 17.2% | 91.6 |
| O=C(O)c1cccc([N+](=O)[O-])c1O | – | 102% | 86.1% | – | 104% | 99 | 109% | 100% | 99.5% | 118 |
| COc1cc([C@@H]2c3cc4c(cc3[C@H](O)[C@H]3COC(=O)[C@H]23)OCO4)cc(OC)c1OC | 38.8% | 32.9% | 48.2% | 51.4% | 34.6% | 26.9 | -10.2% (active) | 6.58% (active) | -6.06% (active) | – |
| CC[N+](C)(CC)CCO | – | 98% | 92% | 95.3% | 106% | 94 | 109% | – | 101% | 109 |
| CC(C)(N)COS(=O)(=O)O | – | 93.6% | 100% | 115% | 114% | 103 | 113% | – | 96.9% | 117 |
| CCC/C=C(\C)C(C)(C#N)C(=O)OCC (configuration not stated) | – | – | 100% | 108% | 106% | 92.3 | 98.9% | 90.4% | 104% | 105 |
| Cc1nc2c(ccc3ccccc32)s1 | 110% | 107% | 96.9% | 119% | 111% | 103 | 115% | 85.7% | 103% | – |
| O=C(O)CNC(=O)c1ccccc1 | 93.4% | – | – | – | – | – | – | – | – | – |
| NCCC(=O)c1ccc(Cl)cc1 | 110% | 108% | 85.7% | 102% | 121% | 101 | 107% | 103% | 89.6% | – |
| C=CCNc1nnc(C)s1 | 109% | 95.6% | 81.1% | 123% | 96.7% | 119 | 123% | 105% | 168% | – |
| N#CC1(Nc2ccc3c4c(cccc24)CC3)CCCCC1 | 102% | 92.7% | 55.6% | 102% | 101% | 74.8 | – | 59% | 70.1% | – |
| COC(=O)/C=C1\Sc2cc(F)ccc2NC1=O | 88.2% | 116% | 101% | 139% | 111% | 60.9 | 126% | 87.9% | 92.3% | – |
| CCCCN(CCCC)CCCO | 110% | 107% | 104% | 85% | 105% | 106 | 114% | – | 113% | – |
| C=CC(=O)OCCCCCCCC | 111% | 103% | 88.4% | 140% | 101% | 97.6 | 89.8% | 83% | 89.9% | – |
| c1ccc2c(N3CCCCC3)ncnc2c1 | 94% | 91.1% | 62.5% | 90.9% | 81.9% | 91 | 106% | 93.2% | 91.2% | – |
| COC(=O)/C=C\C(=O)OC | 122% | 102% | 81.1% | 109% | 113% | 112 | 104% | 110% | 87.8% | – |
| OCc1cccc2ccccc12 | 119% | 108% | 95.5% | 100% | 98.6% | 110 | 109% | – | 97.5% | – |
| COc1cc2nc3cc([N+](=O)[O-])ccc3c(Cl)c2cc1OC | 83.3% | 97.7% | 84.1% | 95.2% | 91.9% | 101 | 7.26% (active) | – | 107% | – |
| NC(=S)CN1CCOCC1 | 112% | 103% | 88% | 99.3% | 103% | 95.6 | 89.9% | -25.8% (active) | 32.3% | – |
| CC(=O)Nc1cccc(NC(C)=O)n1 | 104% | 99.7% | 99.4% | 111% | 105% | 126 | 100% | 90.3% | 111% | – |
| O=c1cc(-c2ccccc2)oc2c1ccc1ccccc12 | 80.1% | 84.2% | 58.9% | 108% | 77% | 90.8 | 73% | 89.4% | 75.6% | – |

— PubChem BioAssay (NCI)
